From the supplement of paper PMC10849652 come the findings set out here.

Holding throughout (assay): log2 fold change, soluble protein after heating vs DMSO (PISA); higher = thermal stabilisation; K562 cells, 10 uM, 30 min; active = over 0.2 and 3.5 SD of the protein, either way, in both replicates (recomputed)
Compound in assay [1]: COC1=CC=C(C=C1)CN2C=CC3=C2C=C(C=C3)C(=O)NO
The gist of the method:
(§1)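 Values are thermal stability changes relative to control samples and are taken from duplicates. They are stated as log2 fold changes. Before quantification by TMTpro 16plex LC-MS/MS with equalised channel sums, K562 cells at 2×10^6 cells/mL were treated with 10 μM compound for 30 min, heated in aliquots for 3 min across 48°C-58°C, pooled, extracted in PBS with 0.5% NP-40 at 4°C, and centrifuged at 21,000xg for 90 min to give the soluble supernatant.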

Compound in assay [2]: CO[C@H]1C[C@@H]2CC[C@@H](C)[C@@](O)(O2)C(=O)C(=O)N2CCCC[C@H]2C(=O)O[C@H]([C@H](C)C[C@@H]2CC[C@H](n3cnnn3)[C@H](OC)C2)CC(=O)[C@H](C)/C=C(\C)[C@@H](O)[C@@H](OC)C(=O)[C@H](C)C[C@H](C)/C=C/C=C/C=C/1C [zotarolimus]
The essentials: as §1

Compound in assay [3]: COc1cc(C(=O)O)ccc1NC(=O)[C@@H]1N[C@@H](CC(C)(C)C)[C@](C#N)(c2ccc(Cl)cc2F)[C@H]1c1cccc(Cl)c1F [idasanutlin]
The essentials: as §1

Compound in assay [4]: COc1cc2nc(-c3cc(F)ccc3O)nc(N[C@@H]3CNC[C@H]3C(C)(C)O)c2cc1OC
The gist of the method:
as §1

Compound in assay [5]: COc1cc2ncnc(Nc3ccc(F)c(Cl)c3)c2cc1OCCCN1CCOCC1 [gefitinib]
The essentials:
as §1

Compound in assay [6]: CS(=O)(=O)CCNCc1ccc(-c2ccc3ncnc(Nc4ccc(OCc5cccc(F)c5)c(Cl)c4)c3c2)o1 [lapatinib]
The essentials: as §1

Compound in assay [7]: CS(=O)(=O)N1CCN(Cc2cc3nc(-c4cccc5[nH]ncc45)nc(N4CCOCC4)c3s2)CC1 [pictilisib]
The gist of the method: as §1

Compound in assay [8]: C[C@@H](Oc1cc(-c2cnn(C3CCNCC3)c2)cnc1N)c1c(Cl)ccc(F)c1Cl [crizotinib]
The gist of the method:
as §1

Compound in assay [9]: C[C@@H]1COCCN1C2=NC(=NC(=C2)C3(CC3)S(=O)(=O)C)C4=C5C=CNC5=CC=C4
The essentials: as §1

Compound in assay [10]: C[C@H](C1=CC=C(C=C1)C(=O)NC2=C3C=CNC3=NC=C2)N
The gist of the method:
as §1

Compound in assay [11]: C[C@H](Nc1ncnc2nc[nH]c12)c1cc2cccc(Cl)c2c(=O)n1-c1ccccc1 [duvelisib]
The gist of the method: as §1

Compound in assay [12]: Cc1cc(Nc2cc(CN3CCOCC3)c3nc(C)c(Cc4ccc(Cl)cc4F)n3n2)n[nH]1 [gandotinib]
The gist of the method: as §1

Compound in assay [13]: Cc1cc(SCc2sc(-c3ccc(C(F)(F)F)cc3)nc2C)ccc1OCC(=O)O
The essentials:
as §1

Compound in assay [14]: Cc1ccc(-n2nc(C(C)(C)C)cc2NC(=O)Nc2ccc(OCCN3CCOCC3)c3ccccc23)cc1 [doramapimod]
The gist of the method: as §1

Compound in assay [15]: COc1cc(Nc2ncc3c(n2)-c2ccc(Cl)cc2C(c2c(F)cccc2OC)=NC3)ccc1C(=O)O [alisertib]
The essentials: as §1

Compound in assay [16]: COc1cccc2cc(-c3nc([C@H]4CC[C@H](C(=O)O)CC4)n4ncnc(N)c34)[nH]c12
The essentials:
as §1

Compound in assay [17]: CON(C)C(=O)N1N=C(c2cc(F)ccc2F)S[C@@]1(CCCN)c1ccccc1 [filanesib]
The gist of the method: as §1

Compound in assay [18]: CS(=O)(=O)c1ccc(-c2cnc(N)c(C(=O)Nc3ccccc3)n2)cc1
The gist of the method: as §1

Compound in assay [19]: Cc1cc(Nc2cc(N3CCN(C)CC3)nc(Sc3ccc(NC(=O)C4CC4)cc3)n2)n[nH]1 [tozasertib]
The gist of the method: as §1

Compound in assay [20]: Cc1ccc(C(=O)N(CCCN)[C@@H](c2nc3cc(Cl)ccc3c(=O)n2Cc2ccccc2)C(C)C)cc1 [ispinesib]
The essentials: as §1

Targets with a hit are over-represented here; the source holds about 7,900 in all. About 0.6% of all pairs of compound and target were hits. Unmarked numbers belong to inactive results.

Sequence of UniProt Q92686 (Q92686 whole entry, looked up): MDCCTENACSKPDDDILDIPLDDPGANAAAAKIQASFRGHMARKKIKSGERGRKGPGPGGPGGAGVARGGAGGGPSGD
Sequence of UniProt Q9H1P3 (Q9H1P3 whole entry, looked up): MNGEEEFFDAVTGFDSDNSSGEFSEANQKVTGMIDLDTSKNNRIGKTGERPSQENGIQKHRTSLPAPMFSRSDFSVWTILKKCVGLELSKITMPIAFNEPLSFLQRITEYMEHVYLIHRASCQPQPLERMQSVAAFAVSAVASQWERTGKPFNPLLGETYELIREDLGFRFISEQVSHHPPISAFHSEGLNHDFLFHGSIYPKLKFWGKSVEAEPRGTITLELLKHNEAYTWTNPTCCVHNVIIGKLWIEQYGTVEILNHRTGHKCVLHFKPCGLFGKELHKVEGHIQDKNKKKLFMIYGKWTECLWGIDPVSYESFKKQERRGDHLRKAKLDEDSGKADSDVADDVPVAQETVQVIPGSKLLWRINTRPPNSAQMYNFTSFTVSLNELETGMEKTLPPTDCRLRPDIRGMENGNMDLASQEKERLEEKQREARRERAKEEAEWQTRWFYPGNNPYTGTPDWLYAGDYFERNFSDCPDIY
Sequence of UniProt Q8N573 (Q8N573 whole entry, looked up): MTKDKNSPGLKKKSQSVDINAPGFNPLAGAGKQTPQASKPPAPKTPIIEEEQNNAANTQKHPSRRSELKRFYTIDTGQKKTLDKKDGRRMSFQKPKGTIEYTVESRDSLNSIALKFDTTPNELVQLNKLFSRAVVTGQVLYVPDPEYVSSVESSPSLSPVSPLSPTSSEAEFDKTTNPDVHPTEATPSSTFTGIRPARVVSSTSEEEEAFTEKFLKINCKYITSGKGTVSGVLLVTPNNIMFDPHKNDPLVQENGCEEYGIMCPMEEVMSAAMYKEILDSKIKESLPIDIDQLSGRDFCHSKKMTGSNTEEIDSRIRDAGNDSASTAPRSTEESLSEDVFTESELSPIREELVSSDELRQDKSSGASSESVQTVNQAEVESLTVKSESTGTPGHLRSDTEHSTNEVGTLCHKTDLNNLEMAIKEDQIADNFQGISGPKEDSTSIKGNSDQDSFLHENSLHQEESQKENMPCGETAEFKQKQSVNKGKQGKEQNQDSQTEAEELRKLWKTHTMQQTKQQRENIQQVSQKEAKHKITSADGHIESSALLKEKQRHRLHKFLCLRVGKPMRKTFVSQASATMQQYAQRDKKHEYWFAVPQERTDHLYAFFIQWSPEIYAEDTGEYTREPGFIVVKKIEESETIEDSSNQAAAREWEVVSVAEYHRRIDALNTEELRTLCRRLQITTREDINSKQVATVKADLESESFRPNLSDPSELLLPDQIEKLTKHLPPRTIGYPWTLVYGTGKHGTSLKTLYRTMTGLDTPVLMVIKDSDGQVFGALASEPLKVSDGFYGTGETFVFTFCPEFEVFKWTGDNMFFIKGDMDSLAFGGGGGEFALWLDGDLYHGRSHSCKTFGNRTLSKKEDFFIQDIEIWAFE
Sequence of UniProt Q69YL0 (Q69YL0 whole entry, looked up): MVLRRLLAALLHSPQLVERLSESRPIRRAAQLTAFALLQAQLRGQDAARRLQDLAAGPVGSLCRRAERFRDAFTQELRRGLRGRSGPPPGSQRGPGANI
Sequence of UniProt Q9UQ49 (Q9UQ49 whole entry, looked up): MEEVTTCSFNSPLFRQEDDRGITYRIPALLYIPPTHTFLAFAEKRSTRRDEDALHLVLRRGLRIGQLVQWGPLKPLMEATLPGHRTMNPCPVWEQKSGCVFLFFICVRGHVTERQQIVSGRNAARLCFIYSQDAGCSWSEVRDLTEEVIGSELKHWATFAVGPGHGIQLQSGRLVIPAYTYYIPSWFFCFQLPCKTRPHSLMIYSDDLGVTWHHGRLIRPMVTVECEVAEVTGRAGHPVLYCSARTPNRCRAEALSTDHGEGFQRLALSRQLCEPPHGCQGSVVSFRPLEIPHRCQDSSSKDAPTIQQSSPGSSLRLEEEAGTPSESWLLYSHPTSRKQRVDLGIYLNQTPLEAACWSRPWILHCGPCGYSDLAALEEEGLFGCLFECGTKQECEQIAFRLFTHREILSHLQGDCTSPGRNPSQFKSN
Sequence of UniProt P53370 (P53370 whole entry, looked up): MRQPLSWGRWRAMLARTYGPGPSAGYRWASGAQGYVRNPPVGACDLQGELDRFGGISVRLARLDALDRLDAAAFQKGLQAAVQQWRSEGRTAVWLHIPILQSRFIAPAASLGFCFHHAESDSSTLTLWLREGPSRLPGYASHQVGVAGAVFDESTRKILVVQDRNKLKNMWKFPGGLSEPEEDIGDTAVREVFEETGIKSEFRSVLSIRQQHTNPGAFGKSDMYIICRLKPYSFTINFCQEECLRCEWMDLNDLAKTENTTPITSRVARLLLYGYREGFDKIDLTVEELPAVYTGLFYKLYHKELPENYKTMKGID
Sequence of UniProt Q8IXH7 (Q8IXH7 whole entry, looked up): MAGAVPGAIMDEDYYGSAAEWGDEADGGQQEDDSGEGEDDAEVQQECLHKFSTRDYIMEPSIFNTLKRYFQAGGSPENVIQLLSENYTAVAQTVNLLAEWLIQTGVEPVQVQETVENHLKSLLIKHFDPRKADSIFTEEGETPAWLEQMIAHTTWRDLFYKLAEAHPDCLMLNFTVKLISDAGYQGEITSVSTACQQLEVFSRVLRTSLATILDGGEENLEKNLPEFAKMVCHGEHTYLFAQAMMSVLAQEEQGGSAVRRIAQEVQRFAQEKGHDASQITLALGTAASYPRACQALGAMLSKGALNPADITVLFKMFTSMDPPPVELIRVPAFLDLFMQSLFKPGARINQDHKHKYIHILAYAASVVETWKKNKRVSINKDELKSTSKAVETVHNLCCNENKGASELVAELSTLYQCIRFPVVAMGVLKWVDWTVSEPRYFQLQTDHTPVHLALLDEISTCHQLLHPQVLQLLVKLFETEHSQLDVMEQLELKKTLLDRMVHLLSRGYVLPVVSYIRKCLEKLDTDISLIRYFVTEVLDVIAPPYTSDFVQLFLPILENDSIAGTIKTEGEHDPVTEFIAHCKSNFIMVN
Sequence of UniProt P0C024 (P0C024 whole entry, looked up): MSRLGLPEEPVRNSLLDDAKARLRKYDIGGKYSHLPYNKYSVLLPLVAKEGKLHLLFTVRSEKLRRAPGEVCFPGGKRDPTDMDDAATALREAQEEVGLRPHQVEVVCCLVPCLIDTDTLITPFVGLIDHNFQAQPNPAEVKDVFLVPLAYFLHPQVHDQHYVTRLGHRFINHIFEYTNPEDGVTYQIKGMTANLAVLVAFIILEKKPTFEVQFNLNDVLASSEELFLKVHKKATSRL
Sequence of UniProt P48645 (P48645 whole entry, looked up): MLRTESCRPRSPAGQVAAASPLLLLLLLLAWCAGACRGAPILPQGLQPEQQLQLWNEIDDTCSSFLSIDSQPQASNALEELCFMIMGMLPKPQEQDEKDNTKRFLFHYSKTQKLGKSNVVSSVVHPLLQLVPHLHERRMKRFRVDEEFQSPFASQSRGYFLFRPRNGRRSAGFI
Sequence of UniProt Q9UI43 (Q9UI43 whole entry, looked up): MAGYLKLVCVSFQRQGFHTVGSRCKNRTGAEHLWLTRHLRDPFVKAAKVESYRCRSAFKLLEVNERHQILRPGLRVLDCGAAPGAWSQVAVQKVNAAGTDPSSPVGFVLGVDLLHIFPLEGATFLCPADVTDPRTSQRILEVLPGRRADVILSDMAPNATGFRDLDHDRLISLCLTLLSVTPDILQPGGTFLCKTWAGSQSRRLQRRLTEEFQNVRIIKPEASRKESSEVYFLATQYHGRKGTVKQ
Sequence of UniProt Q8N7B6 (Q8N7B6 whole entry, looked up): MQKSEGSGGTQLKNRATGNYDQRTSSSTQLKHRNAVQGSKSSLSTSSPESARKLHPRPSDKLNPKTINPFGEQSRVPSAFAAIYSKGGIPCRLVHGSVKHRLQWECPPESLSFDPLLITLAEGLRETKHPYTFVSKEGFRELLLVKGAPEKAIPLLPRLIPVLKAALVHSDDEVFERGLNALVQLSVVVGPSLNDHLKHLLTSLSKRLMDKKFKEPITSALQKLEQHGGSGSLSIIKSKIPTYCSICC
Sequence of UniProt Q9UBD5 (Q9UBD5 whole entry, looked up): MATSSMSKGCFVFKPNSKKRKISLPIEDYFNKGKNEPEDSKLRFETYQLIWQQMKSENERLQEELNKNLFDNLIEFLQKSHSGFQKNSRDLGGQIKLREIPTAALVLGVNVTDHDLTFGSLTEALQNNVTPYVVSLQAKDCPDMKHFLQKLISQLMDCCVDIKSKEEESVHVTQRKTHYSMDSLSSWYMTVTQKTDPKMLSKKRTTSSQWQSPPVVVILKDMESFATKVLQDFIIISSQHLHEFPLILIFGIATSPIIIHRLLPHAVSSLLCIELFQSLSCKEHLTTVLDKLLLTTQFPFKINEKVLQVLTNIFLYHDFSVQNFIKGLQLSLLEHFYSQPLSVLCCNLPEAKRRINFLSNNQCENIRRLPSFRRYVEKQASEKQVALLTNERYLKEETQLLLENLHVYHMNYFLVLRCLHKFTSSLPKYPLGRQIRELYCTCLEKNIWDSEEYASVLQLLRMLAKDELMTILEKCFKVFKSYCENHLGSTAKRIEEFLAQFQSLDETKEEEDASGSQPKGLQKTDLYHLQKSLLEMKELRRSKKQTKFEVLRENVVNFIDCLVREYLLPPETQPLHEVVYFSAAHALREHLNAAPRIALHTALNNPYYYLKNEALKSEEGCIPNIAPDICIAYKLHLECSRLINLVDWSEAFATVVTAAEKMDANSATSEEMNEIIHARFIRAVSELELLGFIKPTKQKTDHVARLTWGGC

For the target NELFCD (UniProt Q8IXH7), the log2 fold change in [1] was 0.006; in assay [2], -0.071; in [3], 0; in [4] it was 0.179; in assay [5] it was -0.052; in [6] it was -0.006. Further, the log2 fold change in [7] was -0.061; in assay [8], 0.349; in [9] it was 0.145; in assay [10], 0.006; in [11], 0.13; in assay [12], -0.327. The log2 fold change in [13] was 0.249; in assay [14] it was 0.025.
Take ORC3 (UniProt Q9UBD5): the log2 fold change in assay [3] is -0.167.
With NAP1L1 (UniProt B7Z9C2), the log2 fold change in assay [1] was -0.116; in [3], -0.004; in [15], 0.258; in [5], 0.03; in assay [16], 0.066; in assay [7] it was 0.111. Also, the log2 fold change in [8] was -0.015; in assay [11], 0.327; in assay [12], 0.041; in assay [13], 0.433; in assay [14], 0.155.
In the case of PACRGL (UniProt Q8N7B6), the log2 fold change was 0.056 in [17] and -0.074 in [18].
Turning to NEU3 isoform 2 (UniProt Q9UQ49), the log2 fold change in assay [17] was -0.286; in assay [4] it was 0.301; in [6], -0.126; in assay [18], 0.062.
With NUDT6 (UniProt P53370), the log2 fold change in assay [1] is 0.017; in assay [2], -0.173; in assay [15], 0.012; in assay [4] it was 0.175; in [5], -0.025; in assay [16], -0.084. Besides, the log2 fold change was -0.017 in assay [6]; 0.069 in assay [8]; 0.122 in assay [9]; 0.6 in [10]; 0.019 in assay [11]; -0.036 in assay [19]. In addition, the log2 fold change in [13] is -0.094; in [14], -0.127; in assay [20], -0.097.
On to OSBPL2 (UniProt Q9H1P3), for which the log2 fold change in assay [2] was 0.085; in assay [15], -0.019; in assay [4], -0.187; in [16], -0.042; in assay [6], 1.57 (active); in assay [10], 0.124.
Consider NRGN (UniProt Q92686), for which the log2 fold change in assay [1] is -0.831; in assay [3], 0.023; in assay [4], -0.108; in [5] it was -0.012; in assay [6], 0.107; in [7] it was 0.404. The log2 fold change is 0.241 in assay [8]; 0.043 in assay [9]; 0.891 (active) in assay [12]; -0.282 in assay [14]; 0 in assay [20].
For the target NCBP2AS2 (UniProt Q69YL0), the log2 fold change in [17] is -0.09; in assay [2], -0.051; in assay [3] it was -0.023; in assay [15], -0.058; in assay [4] it was -0.42 (active); in assay [5], -0.137. The log2 fold change in assay [16] is 0.044; in [6], -0.093; in [7] it was 0.033; in assay [18], -0.092; in assay [10], -0.027; in assay [11], 0.037. For the same target, the log2 fold change is -0.064 in [12], -0.034 in [19], 0.044 in assay [13] and -0.48 (active) in assay [20].
As for MRM2 (UniProt Q9UI43), the log2 fold change in assay [2] was 0.11; in assay [3] it was 0.518 (active); in assay [4] it was 0.078; in assay [5] it was 0.066; in assay [6], 0.108; in assay [10], -0.042. Also, the log2 fold change in [11] was 0; in assay [19], -0.119; in [13], 0.123.
For OXR1 isoform 2 (UniProt Q8N573), the log2 fold change is -0.175 in assay [1]; -0.014 in [2]; -0.009 in assay [3]; 0.018 in [4]; 0.014 in assay [5]; -0.061 in assay [6]. The log2 fold change in assay [7] was -0.073; in [8], -0.027; in assay [9] it was 0.187; in [10], -0.105; in assay [11] it was 0.024; in assay [12], -0.225. In addition, the log2 fold change is 0.005 in [19], 0.043 in assay [13], 0.022 in [14] and -0.134 in assay [20].
In the case of NA, A0A1W2PSA9, the log2 fold change in assay [2] was -0.275; in assay [3], 0.049; in [7], -0.179; in assay [10], 0.041; in [11], 0.311; in [12], 0.403. The log2 fold change is -0.062 in assay [19], -0.371 in assay [13] and -0.059 in assay [20].
Regarding NUDT7 (UniProt P0C024), the log2 fold change was 0.023 in [1]; -0.092 in assay [17]; 0.05 in [5]; 0.115 in [7]; 0.03 in assay [18]; 0.004 in [8]. Moreover, the log2 fold change in assay [9] was 0.248; in assay [12] it was -0.23; in [19] it was 0.165; in assay [14], 0.011; in [20] it was -0.157.
Turning to NMU (UniProt P48645), the log2 fold change is 0.259 in [1]; -0.018 in [2]; 0.057 in assay [3]; -0.156 in [4]; 0.162 in [5]; -0.047 in assay [6]. Besides, the log2 fold change in assay [7] was -0.3; in [8] it was 0.025; in assay [9], -0.445; in [10], -0.026; in assay [11], -0.001; in [12], -0.159. Besides, the log2 fold change in [19] was -0.092; in assay [13] it was 0.127; in assay [14] it was -0.04; in assay [20], -0.186.
